This note sets out measurements from PubChem BioAssay AID602144 (Vanderbilt Specialized Chemistry Center, 2011).

Molecules are shown by their SMILES. Where “and” joins values, the source holds several entries; their conditions need not be identical. Identical values can stand only once. A number with no mark means an inactive call. Calls of active or inactive are those of the source. Cut-off read from the data, not from the text of the source: active = remaining activity below about 50%; inactive = the rest.

Phospholipase D1 (Homo sapiens), sequence (Q13393 whole entry, looked up): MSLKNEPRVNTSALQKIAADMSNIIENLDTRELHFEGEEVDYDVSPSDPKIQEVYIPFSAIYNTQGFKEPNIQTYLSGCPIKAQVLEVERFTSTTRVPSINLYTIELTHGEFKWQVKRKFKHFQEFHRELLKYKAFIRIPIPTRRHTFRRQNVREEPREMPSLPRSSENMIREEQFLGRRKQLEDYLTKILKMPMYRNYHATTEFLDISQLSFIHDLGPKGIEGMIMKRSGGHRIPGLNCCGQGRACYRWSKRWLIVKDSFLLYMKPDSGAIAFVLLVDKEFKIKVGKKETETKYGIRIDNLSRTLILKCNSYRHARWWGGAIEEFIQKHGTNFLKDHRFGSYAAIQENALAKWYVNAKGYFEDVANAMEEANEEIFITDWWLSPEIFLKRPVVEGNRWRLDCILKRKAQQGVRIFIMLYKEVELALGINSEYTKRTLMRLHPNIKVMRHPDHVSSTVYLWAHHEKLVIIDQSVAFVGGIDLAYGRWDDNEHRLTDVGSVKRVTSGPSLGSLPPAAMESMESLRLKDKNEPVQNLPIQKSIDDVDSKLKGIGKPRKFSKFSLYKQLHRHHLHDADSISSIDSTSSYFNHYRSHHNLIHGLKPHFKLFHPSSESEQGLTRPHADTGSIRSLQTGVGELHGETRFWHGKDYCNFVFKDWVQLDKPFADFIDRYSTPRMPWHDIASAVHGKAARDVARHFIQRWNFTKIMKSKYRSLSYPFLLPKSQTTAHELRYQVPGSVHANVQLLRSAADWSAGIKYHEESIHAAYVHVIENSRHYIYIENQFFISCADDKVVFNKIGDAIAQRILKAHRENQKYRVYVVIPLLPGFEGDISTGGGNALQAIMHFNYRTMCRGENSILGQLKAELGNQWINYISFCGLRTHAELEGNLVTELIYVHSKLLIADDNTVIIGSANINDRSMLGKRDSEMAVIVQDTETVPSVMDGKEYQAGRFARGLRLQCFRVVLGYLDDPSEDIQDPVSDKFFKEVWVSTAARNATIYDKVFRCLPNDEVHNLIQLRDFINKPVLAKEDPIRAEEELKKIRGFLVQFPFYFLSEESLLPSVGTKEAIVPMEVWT
Phospholipase D1 (Homo sapiens), sequence (Q13393 whole entry, looked up): as above

This test has as its target Phospholipase D1 (Homo sapiens) (UniProt Q13393). The test is described as follows: cellular phospholipase D1 activity inhibition – Calu-1 cells, single concentration (AID 602144).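 Note: tested at 200 nM.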 The following applies: cellular PLD1 activity, stronger effect = lower value.
Consider `O=C(NCCN1CCC2(CC1)C(=O)NCN2c1cccc(F)c1)c1ccc(F)nc1`, for which the remaining activity is 117%.
As for `Cc1ccccc1C(=O)NCCN1CCC2(CC1)C(=O)NCN2c1cccc(F)c1`, the figure is 97.2%; as for `O=C(CCc1ccc(F)cc1)NCCN1CCC2(CC1)C(=O)NCN2c1ccccc1`, 69.5%.
As for `O=C(NCCN1CCC2(CC1)C(=O)NCN2c1ccccc1)C(c1ccccc1)c1ccccc1`, the figure is 99.2%.
In the case of `O=C(c1ccc2ccccc2c1)N1CCCC1CN1CCC(n2c(=O)[nH]c3ccccc32)CC1` (stereo not given) it was 101% and 112%; in that of `O=C1NCN(c2ccccc2)C12CCN(CCN1CCCC1)CC2`, 116%.
For `CN(CCN1CCC2(CC1)C(=O)NCN2c1ccccc1)C(=O)c1ccc2ccccc2c1`, the remaining activity was 84.1%.
In the case of `C[C@H](N)CN1CCC2(CC1)C(=O)NCN2c1ccccc1` (tested in a mixture with another compound) it was 96.4%; in that of `CC(C)[C@@H](CN1CCC2(CC1)C(=O)NCN2c1ccccc1)NC(=O)c1ccc(Cl)cc1`, 18% (active).
Take `CCOC(=O)CCN1CCC2(CC1)C(=O)NCN2c1ccccc1`: the remaining activity is 83.2%.
On to `O=C(NCCN1CCC2(CC1)C(=O)NCN2c1ccccc1)c1cccc(Cl)n1`, for which the remaining activity was 132%.
As for `CCC(=O)N[C@@H](C)CN1CCC2(CC1)C(=O)NCN2c1ccccc1`, the figure is 93.3%; as for `O=C(c1cnc2ccccc2c1)N1CC(N2CCC(n3c(=O)[nH]c4ccccc43)CC2)C1`, 119%; as for `O=C(NCCN1CCC2(CC1)C(=O)NCN2c1ccc(F)cc1)c1cc2cc(F)ccc2[nH]1`, 48.1% (active).
In the case of `O=C(CCN1CCC2(CC1)C(=O)NCN2c1ccccc1)Nc1ccc(Cl)cc1` it was 122%; in that of `O=C(NCCN1CCC2(CC1)C(=O)NCN2c1ccccc1)C1C[C@H]1c1ccccc1` (stereo not given in full), 138%.
As for `O=C(NCCN1CCC2(CC1)C(=O)NCN2c1ccccc1)c1cscn1`, the figure is 92.4%; as for `CC(C)(C)C(=O)NCCN1CCC2(CC1)C(=O)NCN2c1cccc(F)c1`, 71.8%.
With `C[C@H](CN1CCC2(CC1)C(=O)NCN2c1ccccc1)NC(=O)c1cc2cc(F)ccc2[nH]1`, the remaining activity is 2.46% (active).
Regarding `O=C(c1cnc2ccccc2c1)N1CC(N2CCC(n3c(=O)[nH]c4cc(Br)ccc43)CC2)C1`, the remaining activity was 81.6%.
In the case of `O=C(NCCN1CCC2(CC1)C(=O)NCN2c1ccccc1)c1cc2cccnc2s1` it was 51.1%; in that of `O=C(NCCN1CCC2(CC1)C(=O)NCN2c1ccc(F)c(F)c1)c1ccc(F)cc1`, 101%; in that of `O=C(NCCN1CCC2(CC1)C(=O)NCN2c1ccccc1)c1cnc2ccccc2n1`, 96.5%.
In the case of `NC1(CN2CCC3(CC2)C(=O)NCN3c2ccccc2)CCCC1` (tested in a mixture with another compound) it was 85.3%; in that of `O=C(NCCN1CCC2(CC1)C(=O)NCN2c1ccc(Br)cc1)c1cnc2ccccc2c1`, 94.1%; in that of `O=C(NCCN1CCC2(CC1)C(=O)NCN2c1ccccc1)c1ccc2c(c1)C(=O)OC2=O`, 103%.
For the molecule `O=C(Cc1ccccc1Br)NCCN1CCC2(CC1)C(=O)NCN2c1cccc(F)c1`, the remaining activity was 100%.
In the case of `O=C(NCCN1CCC2(CC1)C(=O)NCN2c1cccc(F)c1)c1c(F)cccc1F` it was 80.5%.
In the case of `O=C(COCc1ccccc1)NCCN1CCC2(CC1)C(=O)NCN2c1cccc(F)c1` it was 108%; in that of `O=C(NCCN1CCC2(CC1)C(=O)NCN2c1ccc(Cl)cc1)c1cc2cc(F)ccc2[nH]1`, 79.4%; in that of `C[C@H](CN1CCC2(CC1)C(=O)NCN2c1ccccc1)NC(=O)c1cc(Br)c(Br)o1`, 71.8%.
In the case of `O=C1c2ccccc2C(=O)N1CCN1CCC2(CC1)C(=O)NCN2c1ccccc1` it was 102%; in that of `O=C(C1C[C@H]1c1ccccc1)N1CC(N2CCC(n3c(=O)[nH]c4ccccc43)CC2)C1` (stereo not given in full), 125%; in that of `O=C(NCCN1CCC2(CC1)C(=O)NCN2c1ccccc1)C1CCc2ccccc2C1` (stereo not given), 103% and 104%.
As to `Cc1ccccc1C(=O)N(CCN1CCC2(CC1)C(=O)NCN2c1cccc(F)c1)C(=O)c1ccccc1C`, the remaining activity was 105%.
